The nature of assay [1]: Primary qHTS for inhibitors of nuclear receptor binding SET domain protein 2 (NSD2) in an RCH-ACV wild type WT cells (2C) (AID 1645877). Further: nearly all actives have a fitted effect of over 70% in size. Further: potency means the concentration at half of the fitted maximal effect. A general note: In qHTS, concentration-response curves come from the screen itself.
Assay [2] concerns the target Glutathione peroxidase 1 (Homo sapiens) (UniProt P07203). The experiment in a line: Primary qHTS Assay for Inhibitors of Recombinant Selenoprotein Glutathione Peroxidase 1 (GPX1) (AID 1845191). Further: nearly all actives have a fitted effect of over 65% in size. In short, it runs like this:
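Recombinant GPX1 (10 nM final) was preincubated with compound for 30 min at room temperature, then reacted with 1 mM GSH, 0.5 mM CHP, 0.5 mM NADPH and 100 nM glutathione reductase; NADPH fluorescence (340/450 nm) was read at 0 and 15 min.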

For assay [3], the target named is Phospholipid hydroperoxide glutathione peroxidase GPX4 (Homo sapiens) (UniProt P36969). The experiment in a line: Primary qHTS Assay for Inhibitors of Recombinant Selenoprotein Glutathione Peroxidase 4 (GPX4) (AID 1845192). Further: nearly all actives have a fitted effect of over 65% in size. In short, it runs like this: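 GR-coupled readout: 100 nM GR, 1 mM GSH, 0.5 mM NADPH; NADPH fluorescence (ex 340/em 450 nm) read at t=0 and after 15 min RT. GPX4 200 nM, preincubated 30 min with compound; substrate 0.5 mM CHP.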
Sequence of Phospholipid hydroperoxide glutathione peroxidase GPX4 (Homo sapiens) (P36969 whole entry, looked up): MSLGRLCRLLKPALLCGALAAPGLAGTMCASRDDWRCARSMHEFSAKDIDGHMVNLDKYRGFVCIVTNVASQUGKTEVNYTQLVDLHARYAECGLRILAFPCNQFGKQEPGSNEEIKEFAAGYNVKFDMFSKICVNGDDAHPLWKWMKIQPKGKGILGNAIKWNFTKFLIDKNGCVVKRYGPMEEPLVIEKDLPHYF

Molecules are shown by their SMILES. Records with an inconclusive call do not appear. Activity calls are given as the source filed them. The call rests on the fitted dose curve; in most records, active means well fitted curve in the direction sought with a large enough effect; inconclusive means small, poorly fitted or top-dose-only effect, or another doubt; inactive means no such curve, though single readings can be large; an effect the other way counts as inactive or inconclusive.

Sequence of Glutathione peroxidase 1 (Homo sapiens) (P07203 whole entry, looked up): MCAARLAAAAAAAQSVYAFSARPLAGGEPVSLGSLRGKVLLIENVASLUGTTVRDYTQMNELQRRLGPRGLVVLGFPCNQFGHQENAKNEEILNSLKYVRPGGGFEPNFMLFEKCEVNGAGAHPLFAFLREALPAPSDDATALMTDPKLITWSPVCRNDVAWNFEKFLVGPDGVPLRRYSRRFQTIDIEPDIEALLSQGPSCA

Take `CO[C@@H]1[C@H](O)[C@@H](O[C@@H]2C[C@H]3CC[C@@H]4C(CC[C@]5(C)[C@@H](C6=CC(=O)OC6)CC[C@]45O)[C@@]3(C)[C@H](O)C2)O[C@H](C)[C@@H]1O[C@@H]1O[C@H](CO)[C@@H](O)[C@H](O)[C@H]1O` (some centres undefined): the Potency in assay [1] is 0.304 µM (active). In addition, the Potency entry in assay [2] and in assay [3] was “inactive” in each case.
As for `CCN1C[C@]2(COC(=O)c3ccccc3N3C(=O)C[C@H](C)C3=O)CC[C@H](OC)[C@@]34[C@@H]5C[C@H]6[C@H](OC)[C@@H]5[C@](O)(C[C@@H]6OC)[C@](O)([C@@H](OC)[C@H]23)[C@@H]14`, the Potency result in assay [1], in assay [2] and in assay [3] was “inactive” each time.
Consider `C/C(O)=C(\C#N)C(=O)Nc1cc(Br)ccc1Br`, for which the Potency entry in assay [1], in assay [2] and in assay [3] was “inactive” each time.
Regarding `N#C[C@@H](O[C@@H]1O[C@H](CO[C@@H]2O[C@H](CO)[C@@H](O)[C@H](O)[C@H]2O)[C@@H](O)[C@H](O)[C@H]1O)c1ccccc1`, the Potency entry in assay [1], in assay [2] and in assay [3] was “inactive” each time.
As for `COC1C(O)C(OC2CCC3(C=O)C(CCC4C3CCC3(C)C(C5=CC(=O)OC5)CCC43O)C2)OC(C)C1OC1OC(CO)C(O)C(O)C1O` (centres undefined), in assay [1], the Potency was 0.342 µM (active). Also, the Potency result in assay [2] and in assay [3] was “inactive” in each case.
Turning to `C[C@]12CC[C@H]3[C@@H](CC[C@@]45O[C@@H]4C(O)=C(C#N)C[C@]35C)[C@@H]1CC[C@@H]2O`, the Potency in assay [1] was 13.2 µM (active). Besides, the Potency entry in assay [2] and in assay [3] was “inactive” throughout.
On to `COc1cc2c(cc1OC)[C@@]13CCN4CC5=CCO[C@H]6CC(=O)N2[C@H]1[C@H]6[C@H]5C[C@H]43`, for which the Potency entry in assay [1], in assay [2] and in assay [3] was “inactive” in each case.
As to `CC(C)[C@@H](CN1CC[C@@](C)(c2cccc(O)c2)[C@@H](C)C1)NC(=O)[C@H]1Cc2ccc(O)cc2CN1`, the Potency in assay [1] was 14.5 µM (active). The Potency result in assay [2] and in assay [3] was “inactive” in each case.
